Source: PubChem BioAssay (NCI)
About 83,000 compounds went through this panel and 20% of them were active in at least one assay; those are over-represented in the sample as a whole.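 Percent growth is the endpoint: 0 to 100 indicates growth inhibition (40 means 60% inhibition), 0 means no net growth, and negative values indicate cell death.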 Activity calls are given as the source filed them. Rule for the calls: active = growth percent below 10; inactive = the rest.

Each compound was assayed on COLO 205 colon (assay: NCI-60 one-dose screen, 48 h (100 = growth as untreated, 0 = no growth, -100 = all killed)). Conditions: 10 µM unless noted.

| SMILES | growth |
| --- | --- |
| COc1cc(/C(C#N)=C/c2ccc3c(c2OC)OCO3)cc2c1OCO2 | -3.05% (active) |
| CC12CCC3C4(C)COC(c5ccco5)OC4CCC3(C)C1CC(C1=CCOC1=O)O2 (stereo not drawn) | 110% (inactive) |
| C=C1CCC2C3(C)COC(c4ccc(N(C)C)cc4)OC3CCC2(C)C1C/C=C1/C(=O)OCC1O (stereo not drawn) | 19.5% (inactive) |

The compounds below were run on DU-145 prostate in the same assay as above. Conditions: 10 µM unless noted.

| SMILES | growth |
| --- | --- |
| N#C/C(=C1C=C/C(=N/O)C(Cl)=C/1)c1ccc(Cl)cc1 | 35.5% (inactive) |
| c1coc(CNc2ccnc(Nc3ccc(OCCN4CCCCC4)cc3)n2)c1 | 91.6% (inactive) |
| C=C1CCC2C(C)(CO)C(O)CCC2(C)C1C/C=C1/C(=O)OCC1O/C=C/c1ccccc1 (stereo not drawn) | 82.8% (inactive) |
| C=C(C)[C@@H]1CC[C@]2(C(=O)N3CCNCC3)CC[C@]3(C)[C@H](CC[C@@H]4[C@@]5(C)C/C(=C/c6ccncc6)C(=O)C(C)(C)[C@@H]5CC[C@]43C)[C@@H]12 | 113% (inactive) |
| CCOC(=O)C1C(=O)C=C(c2ccc(OC)cc2)CC1c1sc(N(C)Cc2ccccc2)nc1Cl (stereo not drawn) | 91.5% (inactive) |
| COc1cc(/C=C/C(=O)/C=C/c2cc(OC)c3c(c2)OCO3)cc2c1OCO2 | 107% (inactive) |
| C[n+]1c(/C=C/c2c(O)ccc3ccccc23)ccc2ccccc21 | 49.1% (inactive) |
| CCN(CC)CCC(CNc1c2ccc(Cl)cc2nc2ccc(OC)cc12)c1ccccc1 (stereo not drawn) | -23.3% (active) |
| C=C1CC2(OC1=O)C(=O)N(CCCN1C(=O)C3(CC(=C)C(=O)O3)c3ccccc31)c1ccccc12 (stereo not drawn) | 37.4% (inactive) |
| CN(CCCCCl)P(=O)(OCc1ccc([N+](=O)[O-])o1)C(F)(F)C[C@H](NC(=O)CNC(=O)c1ccc(N=[N+]=[N-])cc1)C(=O)NCCc1ccc(O)cc1 (stereo partly drawn) | 117% (inactive) |
